# Assay results taken from PubChem BioAssay AID2244 (Southern Research Specialized Biocontainment Screening …, 2010).
# Potency and affinity values are given separately. A number with no mark means an inactive call.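 Rule for the calls: active = viability below 70% at one or more tested concentrations; inactive = viability above 70% at every concentration.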
# Assay: host cell viability loss, Vero E6 – synthesized analogs, cytotoxicity control for West Nile virus antiviral project, SAR follow-up (AID 2244)
# Conditions: CellTiter-Glo luminescence, 72 h, stronger effect = lower value; at 40 µM unless noted
row,Compound,minimum viability
1,CC1CC(C)CN(C(=O)CSc2nc3ccccc3c(=O)n2-c2ccc(F)cc2)C1 (stereo not given),74.6%
2,O=C(CSc1nc2ccccc2c(=O)n1-c1ccc(F)cc1F)Nc1ccc(N2CCOCC2)cc1,70.7%
3,O=c1c2cc([N+](=O)[O-])ccc2nc2n1CCC2,78.7%
4,COc1ccc(NC(=O)CSc2nc3ccccc3c(=O)n2-c2ccc(F)cc2)cc1,70.1%
5,O=c1c2cc(I)ccc2nc2n1CCC2,72.6%
6,O=[N+]([O-])c1ccc2c(c1)C(O)N1CCCC1=N2 (stereo not given),76.7% [at 0.078 µM]
7,COc1cccc(-n2c(SCC(=O)Nc3ccc4c(c3)CCC4)nc3ccccc3c2=O)c1,74.6%
8,Cc1cccc2nc3n(c(=O)c12)CCC3,78.3% [at 0.625 µM]
9,COc1ccc(-c2csc(N(CCCBr)C(=O)c3ccccc3Cl)n2)cc1,70.2%
10,O=c1c2c(F)cccc2nc2n1CCC2,80.3% [at 2.5 µM]
11,Nc1ccc2nc3n(c(=O)c2c1)CCC3,76.6%
12,CC1(O)c2cc(Br)ccc2N=C2CCCN21 (stereo not given),74.6% [at 0.156 µM]
13,Cc1ccc2nc3n(c(=O)c2c1)CCC3,76.4% [at 0.078 µM]
14,CCOC(=O)C1(Cc2ccccc2C(F)(F)F)CCN(C2CCN(C(C)=O)CC2)CC1,87% [at 80 µM]
15,c1ccc2c(c1)CN1CCCC1=N2,89.1% [at 20 µM]
16,CC(=O)Nc1ccc2nc3n(c(=O)c2c1)CCC3,79.7% [at 0.625 µM]
17,O=c1c2cccc(Cl)c2nc2n1CCC2,79.7% [at 5 µM]
18,COc1ccccc1NC(=O)CSc1nc2ccccc2c(=O)n1-c1ccc(F)cc1,78.4%
19,COc1ccc(-c2csc(N(C)C(=O)c3ccccc3Cl)n2)cc1,78.5%
20,Cc1cccc2c(=O)n3c(nc12)CCC3,75.1% [at 0.078 µM]
